Source: PubChem BioAssay
Shown are actives, neighbours in structure and some others; about 2.8% of the full set was active somewhere.
hERG WT inh: blocks the wildtype human KCNH2 potassium channel; Q12809; U2OS, BacMam KCNH2, thallium flux FluxOr; active compounds read low; activity change, % at 1.84 µM; actives 0.37% (n = 340,000);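 active means maximum activity change below -70%; inconclusive means maximum activity change between -70% and -50%; inactive means maximum activity change above -50%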; further: on the % scale 0 is the no-effect control and ±100 the full control effect
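U2OS cells transduced with wild-type KCNH2 virus are loaded with FluxOr dye for 45 min, and thallium flux is measured in kinetic reads before and after stimulation buffer. Rate constants are normalized to DMSO controls.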
GLS inhibitor: inhibitors of human glutaminase (GLS); GLS enzymatic activity, qHTS titration; actives 0.21% (n = 410,000); O94925; Potency, µM (series often up to 45.5 µM), without a hit: at the top dose activity change, negative = inhibition, hits mostly inhibitors; further: potency means the concentration at half of the fitted maximal effect; on the % scale 0 is the no-effect control and ±100 the full control effect
Target sequence (O94925 whole entry, looked up): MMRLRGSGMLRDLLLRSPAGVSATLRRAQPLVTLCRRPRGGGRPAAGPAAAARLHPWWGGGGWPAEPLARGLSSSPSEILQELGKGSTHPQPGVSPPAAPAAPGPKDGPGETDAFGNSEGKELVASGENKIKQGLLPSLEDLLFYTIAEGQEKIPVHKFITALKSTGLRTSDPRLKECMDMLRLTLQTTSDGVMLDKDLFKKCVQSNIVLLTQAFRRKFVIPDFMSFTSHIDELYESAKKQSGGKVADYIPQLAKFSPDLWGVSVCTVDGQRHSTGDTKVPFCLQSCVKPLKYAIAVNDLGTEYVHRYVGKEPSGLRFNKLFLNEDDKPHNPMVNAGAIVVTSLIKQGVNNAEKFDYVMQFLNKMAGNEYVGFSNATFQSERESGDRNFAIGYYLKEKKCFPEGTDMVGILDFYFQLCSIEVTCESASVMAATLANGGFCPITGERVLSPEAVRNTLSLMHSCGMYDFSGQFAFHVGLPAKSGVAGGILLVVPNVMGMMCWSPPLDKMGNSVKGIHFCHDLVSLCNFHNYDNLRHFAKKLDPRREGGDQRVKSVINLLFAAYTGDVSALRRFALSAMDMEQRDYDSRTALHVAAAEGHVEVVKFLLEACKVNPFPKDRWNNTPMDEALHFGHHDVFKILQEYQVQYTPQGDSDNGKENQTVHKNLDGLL
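Assay buffer: 45 mM KH2PO4 pH 8.2, 0.02% Tween-20. hKGA acts on L-glutamine (1 mM solution added); product glutamate is reported by an oxidase/peroxidase Amplex Red coupling, with fluorescence taken at baseline and 30 min.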
GLP1R ag: GLP-1 receptor (human) agonism | HEK293 GLP-1R CRE-luciferase, luminescence, 4-6 h; cells express a hypersensitive GLP-1R form | Potency, µM (titrated, usually from 45.6 µM), for inactives: at the highest dose activation, actives largely listed as activators | actives 0.007% (n = 380,000) | AID 624172; further: potency means the concentration at half of the fitted maximal effect; % of control where 0% means no effect
GLP-1R inv ag: inverse agonists of human GLP-1 receptor. P43220. HEK293 GLP-1R CRE-luciferase, luminescence, 24 h; GLP-1R form is constitutively active. Potency, µM (top dose mostly 38.3 µM), inactives show at the top dose activity change, negative = inhibition, most hits filed as inhibitors. actives 1.6% (n = 410,000); further: potency means the concentration at half of the fitted maximal effect; on the % scale 0 is the no-effect control and ±100 the full control effect; nearly all actives have a fitted effect of over 55% in size
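Assay principle: reduced luminescence from a cAMP-responsive reporter in HEK293 cells co-expressing a constitutively active GLP-1R. Conditions: 24 hr compound incubation, 37 deg C, 5% CO2.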
KCNH2 3.1 inh: KCNH2 3.1 (human) potassium channel inhibition. actives 0.95% (n = 340,000). activity change, % (tested at about 1.8 µM). AID 720553. U2OS KCNH2 3.1, thallium flux FluxOr; active compounds read low;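 active means maximum activity change below -70%; inconclusive means maximum activity change from -70% to -50%; inactive means maximum activity change above -50%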;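 further: thallium influx rate constant from kinetic fluorescence after stimulation buffer; on the % scale 0 is the no-effect control and ±100 the full control effect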
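FluxOr-based Tl+ influx in U2OS cells transduced with KCNH2 3.1 virus; rate constants normalized to DMSO controls.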
HEK293 tox: cytotoxicity in counter-screen for GLP-1R inverse agonists. HEK293 cAMP-luciferase reporter cells, luminescence, 24 h. Potency, µM (series often up to 38.3 µM), for the others: at the top dose activity change, negative = inhibition, most hits filed as inhibitors. actives 0.13% (n = 410,000);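 further: loss of luciferase light is scored as toxicity; potency means the concentration at half of the fitted maximal effect; on the % scale 0 is the no-effect control and ±100 the full control effect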
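1536-well qHTS counterscreen of the MLSMR; 200 cells/uL, 12 h pre-incubation, 23 nL cpd, 24 h at 37 deg C 5% CO2, luciferase detection reagent, 12 min RT, luminescence. Inhibition = undesired.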
Active calls of the source: *. Unless noted, the call rests on the fitted dose curve; in most records, active means well fitted curve in the direction sought with a large enough effect; inconclusive means small, poorly fitted or top-dose-only effect, or another doubt; inactive means no such curve, though single readings can be large; an effect the other way counts as inactive or inconclusive.

`CCCCCCN1C=CC=C/C1=C/C=C(C#N)C#N` gave hERG WT inh -123*, GLS inhibitor -2%, GLP1R ag 13%, GLP-1R inv ag 20%, KCNH2 3.1 inh -31 and HEK293 tox -24%.
`OC(COc1ccc(Cl)cc1Cl)CN1CCc2ccccc2C1` (centres undefined) gave hERG WT inh 16, GLS inhibitor 21%, GLP1R ag 0%, GLP-1R inv ag inconclusive, KCNH2 3.1 inh -72* and HEK293 tox inconclusive.
`CCCOc1ccc(C(=O)Nc2ccc(NC(=O)c3ccccc3)c(Br)c2)cc1` gave GLS inhibitor 2%, GLP-1R inv ag 2% and HEK293 tox 2%.
`COc1ccc(CNC(=O)Cn2ncc3c(=O)oc4ccc(C)cc4c32)c(OC)c1` gave GLS inhibitor 1%, GLP-1R inv ag 13% and HEK293 tox 17%.
`CCOc1ccccc1NC(=O)c1ccc(OCC)c([N+](=O)[O-])c1` gave hERG WT inh 2, GLS inhibitor 16%, GLP1R ag 0%, GLP-1R inv ag 44%, KCNH2 3.1 inh -19 and HEK293 tox 57%.
Screening C=C(C)C(=O)Nc1ccc(OC(F)(F)C(F)F)c(NC(=O)C(=C)C)c1 returned hERG WT inh 6, GLS inhibitor 13µM*, GLP1R ag 33%, GLP-1R inv ag 0%, KCNH2 3.1 inh -9 and HEK293 tox 70%.
O=C(Cc1ccc2ccccc2c1)NC(Cc1ccccc1)C(=O)O (centres undefined) was read as hERG WT inh 0, GLS inhibitor 5%, GLP1R ag -4%, GLP-1R inv ag 6%, KCNH2 3.1 inh 3 and HEK293 tox 3%.
Screening O=C(Nc1ccn(CCCN2CCC(N3CCOCC3)CC2)c(=O)n1)OCc1ccccc1 returned hERG WT inh -10, GLS inhibitor 0%, GLP1R ag 8%, GLP-1R inv ag -4%, KCNH2 3.1 inh -9 and HEK293 tox 5%.
COc1ccc(-c2ccc(C)cc2)cc1[C@H]1[C@@H]2C=CCC[C@@]2(C)C(=O)N1Cc1ccccc1 was read as hERG WT inh 6, GLS inhibitor 8%, GLP1R ag 5%, GLP-1R inv ag 10µM*, KCNH2 3.1 inh 5 and HEK293 tox 1%.
`COc1ccc(CN2CCC(C(=O)Nc3ccc(Oc4cccnc4)cc3)CC2)c(C)c1C` gave hERG WT inh 5, GLS inhibitor 8%, GLP1R ag -3%, GLP-1R inv ag inconclusive, KCNH2 3.1 inh -74* and HEK293 tox -11%.
`CC1CCCCC1NC(=O)CCC(=O)N1CCOc2ccc(Cl)cc21` (centres undefined) gave hERG WT inh -6, GLS inhibitor 1%, GLP1R ag 6%, GLP-1R inv ag inconclusive, KCNH2 3.1 inh 18 and HEK293 tox -11%.
Cc1cc(Br)ccc1NC(=O)CNC(=O)CN(C)Cc1nc2ccccc2c(=O)[nH]1 was read as hERG WT inh -12, GLS inhibitor -1%, GLP1R ag 0%, GLP-1R inv ag 1%, KCNH2 3.1 inh -99* and HEK293 tox -4%.
CCCCc1nc2cc(C(=O)N3CCN(c4nc(C)cnc4C)CC3)ccc2o1 was read as hERG WT inh -5, GLS inhibitor 1%, GLP1R ag 8%, GLP-1R inv ag inconclusive, KCNH2 3.1 inh -77* and HEK293 tox -5%.
`O=C1CCN(Cc2ccc(O)cc2)CCN1[C@H](CO)c1ccccc1` gave hERG WT inh -3, GLS inhibitor 24%, GLP1R ag 6%, GLP-1R inv ag 20%, KCNH2 3.1 inh -118* and HEK293 tox -7%.
Screening COc1c(Cl)cc(C(=O)Nc2cccc(-c3nc4ccccc4[nH]3)c2)cc1Cl returned GLS inhibitor -5%, GLP-1R inv ag 7.9µM* and HEK293 tox inconclusive.
For O=C(Nc1ccc(Cl)c(Cl)c1)Nc1ccc(N2CCCC2)c(S(=O)(=O)Nc2ccccc2Cl)c1 the results were hERG WT inh -11, GLS inhibitor 5%, GLP1R ag -15%, GLP-1R inv ag inconclusive, KCNH2 3.1 inh 4 and HEK293 tox inconclusive.
Screening CC(=O)Nc1ccc(S(=O)(=O)N(C)CC(=O)OCC(=O)N2CC(C)OC(C)C2)cc1 (centres undefined) returned hERG WT inh 0, GLS inhibitor -1%, GLP1R ag 6%, GLP-1R inv ag inconclusive, KCNH2 3.1 inh -11 and HEK293 tox -16%.
CCc1ccccc1NC(=O)CN(c1ccccc1)S(=O)(=O)c1ccsc1C(=O)OC was read as GLS inhibitor 1%, GLP-1R inv ag -22% and HEK293 tox -5%.
For Clc1ccc(-c2nc(CSc3ccccn3)cs2)cc1 the results were hERG WT inh 1, GLS inhibitor -1%, GLP1R ag -2%, GLP-1R inv ag inconclusive, KCNH2 3.1 inh -4 and HEK293 tox 3%.
For CCOC(=O)C1=C(CN(CC)Cc2ccccc2)NC(=O)NC1c1ccc(Cl)cc1 (centres undefined) the results were GLS inhibitor -4%, GLP1R ag -5%, GLP-1R inv ag 10µM* and HEK293 tox -13%.
`Cc1noc(C)c1C(=O)Nc1nc(-c2cc(F)ccc2F)cs1` gave hERG WT inh -1, GLS inhibitor -4%, GLP1R ag 18%, GLP-1R inv ag 38%, KCNH2 3.1 inh -135* and HEK293 tox 7%.
CCc1nc2ccc(C(=O)NCc3ccc(OC)c(OC)c3)cc2nc1CC was read as GLS inhibitor -13%, GLP-1R inv ag 27% and HEK293 tox -12%.
For CNC(=S)N1N=C(c2ccc(OC)cc2)CC1c1ccccc1Cl (centres undefined) the results were hERG WT inh -7, GLS inhibitor -5%, GLP1R ag 12%, GLP-1R inv ag 10µM*, KCNH2 3.1 inh -1 and HEK293 tox 15%.
For Cn1c(=O)c2c(nc(SCCN3CCCCC3)n2C)n(C)c1=O the results were hERG WT inh -5, GLS inhibitor 5%, GLP1R ag -1%, GLP-1R inv ag 9%, KCNH2 3.1 inh 0 and HEK293 tox 0%.
